The values that follow come from paper PMC5540273 (PLoS ONE, 2017).
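Further: kd values determined as follow-up on hits from a single-replicate KINOMEscan panel screen.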

The subject of one test is MYLK2.
One may read the Kd as the equilibrium constant for the complex coming apart. In the case of `O=C(Nc1n[nH]c2nc(-c3nccs3)c(Br)cc12)C1CC1` [SB-742251], binding was put at a Kd of 160 nM.
With `O=C(Nc1n[nH]c2cc(-c3cccc(F)c3F)ccc12)C1CC1` [SB-733894], the Kd was determined as 92 nM.
Same read-out and setting: the same measure for `O=C(Nc1n[nH]c2nc(-c3nccs3)c(Br)cc12)C1CCCC1` [SB-742609]: 130 nM.

In another test the test system is PDGFRA.
Turning to `Cn1ccc2ncnc(Oc3ccc(NC(=O)Nc4ccccc4)cc3)c21`, the Kd turned out to be 25 nM.
As to `CC(=O)Nc1nc2cnc(Nc3cc(NC(=O)c4cccc(CCC#N)c4)ccc3C)nc2s1`, the Kd is greater than 10000 nM.
On the same count and under the same terms, the same measure for `O=C(Nc1ccccc1)Nc1cccc(Oc2ccc3nccn3n2)c1`: 3.6 nM.
On the same count and under the same terms, as for `Cc1cccc(-c2nc(-c3ccc(S(C)(=O)=O)cc3)sc2-c2ccnc(NCCc3ccccc3)c2)c1`, the figure is 550 nM.

The subject of a further test is PDGFRB.
Compound `CC(C)(C)c1ccc(C(=O)Nc2cn3cc(-c4cccnc4)ccc3n2)cc1` registered a dissociation constant Kd of 220 nM.
Consider `COC(=O)c1c(-c2ccccc2)c2cc(C(=O)O)ccc2c(=O)n1Cc1ccccc1`, for which the affinity, expressed as Kd, was 75 nM.
Compound `Cn1ccc2ncnc(Oc3ccc(NC(=O)Nc4ccccc4)cc3)c21` showed a Kd of 16 nM.
As for `CC(=O)Nc1nc2cnc(Nc3cc(NC(=O)c4cccc(CCC#N)c4)ccc3C)nc2s1`, the equilibrium dissociation constant (Kd) is greater than 10000 nM.
The same measure, in the same setting: the same measure for `Fc1cc(Cl)ccc1Nc1ccnc2cc(I)ccc12` [GW551191]: 410 nM.
Turning to `O=C(Nc1ccccc1)Nc1cccc(Oc2ccc3nccn3n2)c1`, the affinity, expressed as Kd, was 1 nM.
Take `Cc1ccc(NC(=O)Nc2cc(C(C)(C)C)nn2-c2ccccc2)cc1` [GSK1014915]: the dissociation constant (Kd) came out at 340 nM.
The same measure, in the same setting: the same measure for `COC(=O)c1c(-c2ccccc2)c2cc(OC)ccc2c(=O)n1Cc1ccccc1`: 110 nM.
The same measure, in the same setting: as for `Fc1cc(Cl)ccc1Nc1ccnc2cc(-c3ccc(CN4CCCCC4)o3)ccc12` [GW560116], the figure is 210 nM; as for `Cc1ccc(NC(=O)Nc2cccc(Cl)c2)cc1-c1ccc(C(=O)Nc2ccncc2)cc1` [GSK1398468], 50 nM; as for `Cc1cccc(-c2nc(-c3ccc(S(C)(=O)=O)cc3)sc2-c2ccnc(NCCc3ccccc3)c2)c1`, 68 nM.
Still for that read-out and setting: the same measure for `Cc1ccc(C(=O)Nc2ccc(Nc3ccnc4cc(-c5ccccn5)ccc34)cc2O)cc1.Cl` [GW440146]: 480 nM.
